# Reference: PubChem BioAssay (EPA / NIEHS)
# “And” between values parts separate entries of the source, which are not always exact repeats. Equal entries are not always repeated. More than one record can exist for a structure, and the calls need not agree. The source made the active and inactive calls. How the source made its calls: active means hit-call score of the fitted dose curve at least 0.9, where 1 is the maximum; inactive means score below 0.9.
# Experiment: CCTE_Shafer_MEA_dev_burst_rate: CCTE's Neural Network Formation Assay for Burst Rate, Shafer Lab (AID 2284042);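 on AC50: potency for loss of burst rate below DMSO control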
# In short: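 Developmental network assay measuring how 12-day exposure of rat cortical neuron cultures alters bursting on extracellular MEA recordings. Values are AUC of well-mean burst rate across four recording days, relative to DMSO vehicle.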
SMILES,AC50,outcome
COC(=O)N(OC)c1ccccc1COc1ccn(-c2ccc(Cl)cc2)n1,91.4 nM (active),inactive
CCNc1nc(Cl)nc(NC(C)C)n1,,inactive
COP(N)(=O)SC (centres undefined),,inactive
CCCCNC(=O)OCC#CI,3.94 µM (active) and 1.33 µM (active),
CC(C)(C)c1ccc(CSc2cnn(C(C)(C)C)c(=O)c2Cl)cc1,4.9 nM (active),
Cc1c(F)c(F)c(COC(=O)C2C(/C=C(\Cl)C(F)(F)F)C2(C)C)c(F)c1F (centres undefined),716 nM (active),
COc1ccc(C(c2ccc(OC)cc2)C(Cl)(Cl)Cl)cc1,,inactive
C=CCC1=C(C)C(OC(=O)C2C(C=C(C)C)C2(C)C)CC1=O (centres undefined),,inactive
